High-throughput results deposited in PubChem BioAssay by National Center for Advancing Translational Sciences (NCATS).
KB-3-1 tox: kills parental KB-3-1 adenocarcinoma cells; KB-3-1 viability, CellTiter-Glo ATP luminescence, 72 h; Potency, µM (titrated, usually from 46.1 µM), actives largely listed as cytotoxic; hit rate 1.4% among 400,000; note: potency is the fitted concentration of half-maximal effect; nearly all actives have a fitted effect of over 60% in size
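Parental KB-3-1 adenocarcinoma cells in phenol-red-free DMEM with 10% FBS were pin-treated with compounds at several concentrations, incubated 72 h at 37 °C, and viability read by CellTiter-Glo luminescence; concentration-effect curves were fitted after normalization.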
HT1080 IDH1KD tx: toxicity to HT-1080 IDH1 knockdown cells (counter line); HT-1080 IDH1 knockdown viability, ATP luminescence, 48 h; Potency, µM (top dose mostly 46.1 µM), for inactives: at the top dose activity, negative = toxicity, usual class: cytotoxic; hit rate 2% among 360,000; AID 686971;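 note: potency is the fitted concentration of half-maximal effect; 0% = DMSO wells and -100% = cell-free medium wells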
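After a 2 h attachment period, IDH1KD HT-1080 cells took pin-transferred compound for 48 h at 37 °C; ATP-based luminescence after 10 min room-temperature reagent incubation reported viability.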
IL-1B inflam inh: blocks inflammasome-driven IL-1 beta release; THP-1 LPS/ATP IL-1B secretion, AlphaLISA, 16 h; active compounds read low; activity change, % at 57.5 µM; hit rate 4.7% among 360,000; in the data active = activity change below about -50%; inconclusive = mostly about -30% to -49%
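Secreted IL-1B measured by AlphaLISA bead assay after 16 h compound exposure of THP-1 cells; compounds (final up to 57.5 uM) added 1 h before LPS (250 ng/mL) and ATP (1.25 mM) stimulation; lower signal means less secretion.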
KB-V1 MDR tox: kills drug-selected multidrug resistant KB-V1 cells; hit rate 3.4% among 400,000; KB-V1 MDR cells viability, CellTiter-Glo, 72 h; AID 1347076; Potency, µM (top dose mostly 46.1 µM), hits mostly cytotoxic; note: potency is the fitted concentration of half-maximal effect; nearly all actives have a fitted effect of over 60% in size
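Readout: CellTiter-Glo luminescence, 10 min after addition. Cells: KB-V1 MDR subline, 72 h at 37 degrees C with compound. Analysis: corrected, normalized data fitted to concentration-effect curves.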
HT1080NT lethal: kills 2HG-producing HT-1080-NT fibrosarcoma cells. HT-1080-NT fibrosarcoma viability, CellTiter-Glo ATP luminescence, 48 h. Potency, µM (titrated, usually from 46.1 µM), without a hit: at the highest dose activity, negative = less viability, usual class: cytotoxic. hit rate 1.6% among 360,000. AID 686970;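 note: NT is the 2HG producing partner of a matched IDH1 knockdown line; potency is the fitted concentration of half-maximal effect; 0% = DMSO-treated cells and -100% = media-only wells without cells; nearly all actives have a fitted effect of over 55% in size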
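Compounds were tested in concentration-response format on HT-1080-NT cells for 48 hours at 37 degrees C. Cell viability came from CellTiter-Glo luminescence; curves were classified by r2, response magnitude and activity.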
* = called active by the depositor; i = inactive; ? = inconclusive; . = not tested or not shown; ! = a repeat was not active. A selection: hits, their analogues and other compounds. The true share with any hit is near 8.8%. Unless noted, calls come from the whole dose curve; as a rule, active = well fitted curve in the direction sought with a large enough effect; inconclusive = small, poorly fitted or top-dose-only effect, or another doubt; inactive = no such curve, though single readings can be large; an effect the other way counts as inactive or inconclusive. Unless noted, % is set by controls: 0 for no effect and ±100 for the full control effect.

SMILES | KB-3-1 tox | HT1080 IDH1KD tx | IL-1B inflam inh | KB-V1 MDR tox | HT1080NT lethal
C#CCOc1ccc(/C=C2\SC(=S)N(Cc3cccnc3)C2=O)cc1 | 20.6µM* | ? | 6.2 | ? | -1.8%
COc1ccc(-c2noc(CSc3nnc(-c4ccccc4)n3C)n2)cc1 | i | -14.0% | -2.5 | 14.6µM*! | 6.4%
Nc1nonc1-n1nnc(C(=O)N/N=C/c2cc(Br)cs2)c1-c1ccccc1 | i | ? | -91.5* | i | -17.3%
COc1cc(/C=C/c2nc3ccccc3nc2/C=C/c2cc(OC)c(OC)c(OC)c2)cc(OC)c1OC | ? | . | . | i | .
Cc1ccc(C2=NN(C(=O)CSc3nccn3C)C(c3ccco3)C2)cc1 (stereo unspecified) | ? | 14.6µM* | ? | 9.2µM* | 18.4µM*
CC[C@H](C)[C@@H](C(=O)NCCCCCCCCCCC(=O)N1CCNCC1)n1cc(CCCCCN)nn1 | i | -1.9% | 49.5 | ? | 5.4%
Cc1ccccc1-c1nc(-c2cccnc2)no1 | i | -15.8% | 10.7 | i | 0.2%
Cc1csc(N(C)C(=O)CSc2nnc(COc3cccc4ccccc34)o2)n1 | i | ? | 29.0 | ? | 6.31µM*
O=C(NCC1CCCO1)c1ccc(COc2ccccc2Br)cc1 (stereo unspecified) | i | -23.9% | ? | i | ?
CN(C)S(=O)(=O)c1ccc(C(=O)NNc2nc(-c3ccccc3)c3cc(Br)ccc3n2)cc1 | i | -9.5% | -60.4* | ? | 0.7%
Cc1ccc(NC(=O)NCCN2CCCCC2)cc1 | i | 1.6% | -5.8 | i | 1.1%
Cc1cccc(CN2CCCC(C(=O)Nc3ccccc3Oc3cccnc3)C2)c1 (stereo unspecified) | i | -19.2% | -55.6* | i | -19.4%
COC(=O)C1=C(C(=O)OC)[C@@H]2N(Cc3ccccc3)c3ccccc3[C@@]23C[C@@H](C(=O)OC)N(C(=O)C2CCC2)C3=N1 | i | 5.5% | 9.5 | i | 1.8%
CSc1nc(Cl)cc(N2CCOCC2)n1 | i | 1.4% | 18.5 | i | 2.4%
CC(C)c1ccc(NC(=O)CN2C(=O)CCc3cc(S(=O)(=O)N4CCOCC4)ccc32)cc1 | i | . | . | i | .
Cc1nn(C)cc1CN1CCC(CO)(CCOc2ccccc2)CC1 | i | 3.7% | 0.0 | i | 7.9%
O=C(N/N=C/c1ccsc1)c1cc(-c2ccncc2)nc2ccccc12 | 2.59µM* | ? | 3.9 | 8.2µM* | 4.61µM*
NS(=O)(=O)c1cccc(NC(=O)Cn2nc(C(=O)O)c3ccccc3c2=O)c1 | i | -11.0% | -1.6 | i | -1.3%
CCCOc1ccc(NC(=O)C2CC(=O)N/C(=N/N=C(C)/C=C/c3ccc(N(C)C)cc3)S2)cc1 (stereo unspecified) | ? | -25.5% | -16.9 | 16.4µM* | -6.9%
C=CCSc1nnc(-c2cc3c(C(F)(F)F)nn(C)c3s2)n1C | i | 7.1% | -13.3 | i | 20.9%
CCCCCc1cc(=O)oc2c(C(CCN3CCCCC3)c3cc(OC)c(OC)c(OC)c3)c(OC)cc(OC)c12 (stereo unspecified) | ? | ? | -3.4 | ? | 20.6µM*
NNC(=O)c1ccc(S(=O)(=O)N2CCc3ccccc32)cc1 | i | -12.3% | 5.8 | i | -5.8%
N#Cc1c(-c2ccc(F)cc2)ccnc1N1CCOCC1 | i | 7.1% | -2.4 | i | 2.0%
CC1CC(C)CN(S(=O)(=O)c2ccc(C(=O)N3CCN(c4ccccc4)CC3)cc2)C1 (stereo unspecified) | i | ? | -65.7* | i | -11.0%
Cc1cc(C(=O)COC(=O)c2ccc(O)cc2O)c(C)n1-c1ccccc1 | ? | -5.7% | -80.9* | 16.4µM* | -10.7%
SMILES | KB-3-1 tox | HT1080 IDH1KD tx | IL-1B inflam inh | KB-V1 MDR tox | HT1080NT lethal
CCCOc1ccc(C(=O)CCC(=O)OCC(=O)N(CC)c2c(N)n(Cc3ccccc3)c(=O)[nH]c2=O)cc1 | i | 0.0% | 4.1 | i | -0.7%
CCCOc1cccn2c(N(C=O)Cc3ccc(OC)cc3)c(CC)nc12 | i | 2.3% | 8.8 | ? | 1.0%
N/C(Cc1ccc([N+](=O)[O-])cc1)=N\OC(=O)Cc1ccc(Cl)cc1 | i | 15.3% | -56.5* | i | 13.3%
CCOC(=O)NC(=O)c1cn(CCN(C)C)c(=O)[nH]c1=O | i | 15.0% | 0.0 | i | ?
COc1ccc(OC)c(NC(=O)NCCc2c[nH]c3ccccc23)c1 | i | -1.5% | -16.8 | i | 4.3%
Cc1ccc(C(=O)N2CCN(Cc3ccc4c(c3)OCO4)CC2)cc1S(=O)(=O)N1CCOCC1 | i | -1.0% | -23.7 | 16.4µM* | -3.9%
Cc1cccc(Cc2c(C)nc3c(-c4ccccc4)c(C)[nH]n3c2=O)c1 | 10.3µM* | . | . | i | .
